Bioassay records as filed in PubChem BioAssay.
GLD-1 TGE inh = GLD-1-TGE RNA interaction inhibition (C. elegans); Q17339; 0.44% of 320,000 active; purified GLD-1 + fluorescein TGE RNA, fluorescence polarization; inhibition, % at 5.96 µM; AID 2280;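 active = percent inhibition above a per-plate cutoff, the plate mean of test compounds plus 3 SD, cut at about 30% in these data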
E coli Lon inh = inhibits E. coli Lon protease | P0A9M0 | 0.42% of 360,000 active | purified E. coli Lon protease, fluorescence polarization | inhibition, % at 7.94 µM; in the data active = inhibition above about 13%, passing the limit was not always enough
Keap1-Nrf2 PPI = disrupts human Keap1 binding to Nrf2 peptide. 0.15% of 340,000 active. AID 504523. inhibition, % at 9.4 µM. Keap1 Kelch-Nrf2 peptide fluorescence polarization, 1536-well; in the data active = inhibition above about 12%;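 also: human Keap1 Kelch domain with fluorescein labeled Nrf2 9mer peptide probe; higher means more block of Keap1 binding to Nrf2 peptide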
C-LANA FP = KSHV C-LANA DNA binding inhibition; MBP-C-LANA/FAM-LBS DNA binding, fluorescence polarization; inhibition, % at 9 µM; 0.078% of 340,000 active; AID 504423;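 active = highest replicate inhibition at or above 60% at 9 µM, even if other replicates fall short; inactive = all replicates below 60% inhibition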
MCL1-BIM inh = disrupts human MCL1 binding to BIM-BH3 peptide | AID 2057 | inhibition, % at 10.9 µM | GST-MCL1 / FITC-Bim-BH3 fluorescence polarization | 0.68% of 320,000 active | Q07820;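 active = inhibition above the mean inhibition of all tested compounds plus 3 SD, set per campaign, cut at about 40% in these data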;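 also: higher means more loss of mP so more displacement of Bim peptide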
Bcl-xL primary = Bcl-xL (human) inhibition; Q07817; GST-Bcl-xL / FITC-Bim BH3 peptide fluorescence polarization; inhibition, % at 10.9 µM; 0.7% of 320,000 active; AID 2129;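 active = inhibition above the mean of all tested compounds plus 3 SD, cutoff set per campaign, cut at about 30% in these data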;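 also: inhibitors lower millipolarization by displacing the labeled peptide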
Target sequence (Q07817 whole entry, looked up): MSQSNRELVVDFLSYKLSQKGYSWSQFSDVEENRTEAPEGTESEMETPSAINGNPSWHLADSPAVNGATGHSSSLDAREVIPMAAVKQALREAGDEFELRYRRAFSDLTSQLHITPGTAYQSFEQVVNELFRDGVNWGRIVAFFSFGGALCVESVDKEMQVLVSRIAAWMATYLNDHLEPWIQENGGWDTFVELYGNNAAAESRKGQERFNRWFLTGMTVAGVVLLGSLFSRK
Hits are given with their value. Only some compounds are listed: those with a hit (about 1.3% of all), similar ones and a draw of the others.

CNC(=O)c1ccsc1NC(=O)CS(=O)(=O)c1ccccc1 was read as GLD-1 TGE inh inactive, E coli Lon inh inactive, Keap1-Nrf2 PPI inactive, C-LANA FP inactive, MCL1-BIM inh inactive and Bcl-xL primary inactive.
CCc1nn(C)c2c(=O)c(=O)c2n(C)[nH]1 was read as GLD-1 TGE inh inactive, E coli Lon inh inactive, Keap1-Nrf2 PPI inactive, C-LANA FP inactive, MCL1-BIM inh inactive and Bcl-xL primary 33.
For CNc1ccc(Br)cc1C(O)c1ccccc1 (stereo unspecified) the results were GLD-1 TGE inh inactive, E coli Lon inh inactive, Keap1-Nrf2 PPI inactive, C-LANA FP inactive, MCL1-BIM inh inactive and Bcl-xL primary inactive.
Cc1cc(O)c(C(C)C)cc1N=C1CSC(=O)N1 was read as GLD-1 TGE inh inactive, E coli Lon inh inactive, Keap1-Nrf2 PPI inactive, C-LANA FP inactive, MCL1-BIM inh inactive and Bcl-xL primary 40.
CC(NC(=O)COC(=O)c1ccc([N+](=O)[O-])o1)c1ccccc1 (stereo unspecified) was read as GLD-1 TGE inh inactive, E coli Lon inh inactive, Keap1-Nrf2 PPI inactive and C-LANA FP 108.
CSCC(=O)N1CCCC(N2CCN(c3ccc(F)cc3)CC2)C1 (stereo unspecified) was read as GLD-1 TGE inh inactive, E coli Lon inh inactive, Keap1-Nrf2 PPI inactive, C-LANA FP inactive, MCL1-BIM inh inactive and Bcl-xL primary inactive.
COc1cccc(-n2c([S-])c(C(=O)Nc3ccc(S(=O)(=O)N4CCOCC4)cc3)[n+]3cc(C(N)=O)ccc23)c1 was read as GLD-1 TGE inh inactive, E coli Lon inh inactive, Keap1-Nrf2 PPI inactive, C-LANA FP inactive, MCL1-BIM inh inactive and Bcl-xL primary 36.
Cc1ccc(OCC(=O)c2cc(C)c(C)cc2C)c([N+](=O)[O-])n1 was read as GLD-1 TGE inh inactive, E coli Lon inh inactive, Keap1-Nrf2 PPI inactive, C-LANA FP inactive, MCL1-BIM inh inactive and Bcl-xL primary inactive.
`COc1ccccc1NC(=O)COC(=O)c1cc2c(s1)CCC2` gave E coli Lon inh inactive, Keap1-Nrf2 PPI inactive and C-LANA FP inactive.
O=C1c2c(O)cccc2Cc2cccc(O)c21 was read as GLD-1 TGE inh inactive, E coli Lon inh inactive, Keap1-Nrf2 PPI inactive, C-LANA FP inactive, MCL1-BIM inh inactive and Bcl-xL primary 31.
For c1coc(C2Nc3cccc4cccc(c34)N2)c1 the results were GLD-1 TGE inh inactive, MCL1-BIM inh 58 and Bcl-xL primary 51.
For CC1(OC(=O)C2CCCC2)C(=O)C=C2C=C(c3ccsc3)N(Cc3ccccc3)C=C2C1=O (stereo unspecified) the results were GLD-1 TGE inh inactive, E coli Lon inh inactive, Keap1-Nrf2 PPI inactive, C-LANA FP inactive, MCL1-BIM inh inactive and Bcl-xL primary inactive.
`Cc1cc2[nH]c(=O)c(=O)[nH]c2cc1S(=O)(=O)NCc1ccc(Cl)cc1` gave GLD-1 TGE inh inactive, E coli Lon inh inactive, Keap1-Nrf2 PPI inactive, C-LANA FP inactive, MCL1-BIM inh inactive and Bcl-xL primary inactive.
For COc1ccc2nc3ccccc3nc2c1NC(=O)c1ccc(Br)cc1 the results were GLD-1 TGE inh inactive, E coli Lon inh inactive, Keap1-Nrf2 PPI inactive, C-LANA FP inactive, MCL1-BIM inh 42 and Bcl-xL primary 39.
`c1ccc(COc2ncnc3c2ncn3CCCNCCN2CCOCC2)cc1` gave E coli Lon inh inactive, Keap1-Nrf2 PPI inactive and C-LANA FP inactive.
Screening O=C1OCc2ccc(NC(=O)C3CC3)cc21 returned GLD-1 TGE inh inactive, E coli Lon inh inactive, Keap1-Nrf2 PPI inactive, C-LANA FP 84, MCL1-BIM inh inactive and Bcl-xL primary inactive.
Screening O=C(O)/C(=C\c1ccc(Cl)c([N+](=O)[O-])c1)c1ccc(S(=O)(=O)N2CCCCC2)s1 returned GLD-1 TGE inh inactive, E coli Lon inh inactive, Keap1-Nrf2 PPI inactive, C-LANA FP inactive, MCL1-BIM inh inactive and Bcl-xL primary inactive.
Screening O=C(NC1CCCC1)c1ccc2nc[nH]c2c1 returned GLD-1 TGE inh inactive, E coli Lon inh inactive, Keap1-Nrf2 PPI inactive, C-LANA FP inactive, MCL1-BIM inh inactive and Bcl-xL primary inactive.
Screening COC(=O)C1C(O)C(C)C(O)C(C)(O)/C=C\C=C(/C)C(=O)Nc2c(C)c(OC(C)=O)c3c(c2O)C(=O)C(C)=C2OCOC(=C23)/C(C)=C/C(C)(O)C(O)C(C)C1O (stereo unspecified) returned GLD-1 TGE inh inactive, E coli Lon inh inactive, Keap1-Nrf2 PPI inactive, C-LANA FP inactive, MCL1-BIM inh inactive and Bcl-xL primary 50.
Screening COc1ccc(S(=O)(=O)N2CCCCCC2)cc1C(=O)N(C)Cc1ccco1 returned GLD-1 TGE inh inactive, E coli Lon inh inactive, Keap1-Nrf2 PPI inactive, C-LANA FP inactive, MCL1-BIM inh inactive and Bcl-xL primary inactive.
CCC(=O)N1c2ccc(S(=O)(=O)NCc3ccccc3)cc2CC1C (stereo unspecified) was read as GLD-1 TGE inh inactive, E coli Lon inh inactive, Keap1-Nrf2 PPI inactive, C-LANA FP inactive, MCL1-BIM inh inactive and Bcl-xL primary inactive.
CN1/C(=C\C=C2/SC(=S)NC2=O)C(C)(C)c2ccccc21 was read as GLD-1 TGE inh inactive, E coli Lon inh inactive, Keap1-Nrf2 PPI inactive, C-LANA FP inactive, MCL1-BIM inh inactive and Bcl-xL primary 37.
